Bioassay records deposited in PubChem BioAssay by University of Kansas High Throughput Screening Laboratory.
Pf apPOL inh – Pf-apPOL inhibitors, biochemical, fluorescence | Plasmodium falciparum apicoplast DNA polymerase (apPOL) | Recombinant Pf-apPOL, molecular beacon fluorescence, 1.5 h | inhibition, % at 10 µM | hit rate 0.25% among 210,000 | AID 1794808, 2022
mHTT CaM bind – mutant huntingtin-calmodulin interaction inhibitors – biochemical, AlphaScreen, primary screen | P42858 | AlphaScreen His-mHTT/GST-CaM binding, luminescence | inhibition, % at 15 µM | hit rate 3.6% among 190,000;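 also: 0% = both proteins with DMSO and 100% = one protein alone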
* = called active by the depositor; i = inactive; nt = no result shown; + = active, no number; ! = not confirmed by another sample. This is a sample that favours compounds with a hit; in the whole collection about 3.6% have one here. Rule as the data show it: active = inhibition above about 50%; inactive = the rest.

SMILES	Pf apPOL inh	mHTT CaM bind
COc1ccc(Cl)cc1C(=O)O/N=C1\C=C(C(C)C)C(=O)C=C1C	8.0	+
CCOC(=O)c1ccc(NC(=O)N2CCC3(CC2)Nc2cc(F)ccc2-n2cccc23)cc1	-0.8	56.5*
COc1ccc(-c2c(C)oc3cc(OC(C)=O)cc(OC(C)=O)c3c2=O)cc1	-7.6	-2.0
O=C(Cc1ccccc1)NC1CCN(c2ccccc2C(=O)N2CCCCC2)CC1	-5.4	4.0
COc1ccc(-c2cn3ccn(-c4ccccc4)c(=O)c3n2)cc1OC	-0.2	-2.8
COc1cccc(NC(=O)c2sc3nc(C)nc(N4CCCCC4C)c3c2C)c1 (stereo not drawn)	-7.1	15.0
Cn1nc(C(=O)NCc2ccccc2)c2c1CCN(C(=O)Cc1ccccc1)C2	-5.6	43.3
Cc1cccc(-c2cc(NC(=O)c3ccc([N+](=O)[O-])cc3)n[nH]2)c1	1.3	5.4
COc1ccccc1NC(=O)c1ccc2c(c1)-c1ccccc1C2=O	0.0	2.0
O=C(Nc1ccccc1F)N1CCC2(CC1)Nc1cc(F)ccc1-n1cccc12	5.4	32.9
CC(=O)Nc1nc2cc3sc(NC(C)=O)nc3cc2s1	53.4*!	-6.0
Cc1ccc(CNS(=O)(=O)c2cc3c(s2)CCN(C(=O)C2CC2)C3)cc1	-6.4	4.5
CC(=O)N(C)CC(=O)N1N=C(c2ccc(C)c(C)c2)CC1c1ccc(F)cc1 (stereo not drawn)	-0.5	38.9
COc1ccc(OC)c(NC(=O)C2c3ccccc3C(=O)N3CCc4ccccc4C23)c1 (stereo not drawn)	-6.6	16.0
CCN1/C(=C/c2cccc[n+]2C)C=Cc2ccccc21	3.4	19.0
Cc1nc(-c2ccc(F)cc2)sc1C(=O)N1CCC(C(C)C(=O)N2CCOCC2)CC1 (stereo not drawn)	1.8	7.2
COc1cccc(OC)c1OCC(O)CN1CCN(c2ccccc2F)CC1 (stereo not drawn)	-3.7	5.3
COc1ccc(C2NC(=O)NC(C)=C2C(=O)Nc2ccc(F)c(F)c2)cc1OC (stereo not drawn)	65.1*!	-1.0
COc1cc(/C=C2\C(=O)NN(c3ccc(C)c(C)c3)C2=O)cc(OC)c1OC	11.3	50.0
CCC1Oc2ccc(Cl)cc2N(CC(=O)NCc2ccco2)C1=O (stereo not drawn)	-15.8	-3.0
O=C(NC(Nc1ccc([N+](=O)[O-])cc1)C(Cl)(Cl)Cl)c1cccc(Cl)c1 (stereo not drawn)	-0.5	100.0*
Cc1cc(=O)[nH]c(-c2cnccn2)n1	-16.9	94.3*
FC(F)(F)c1cccc(NN=Cc2ccc(-c3cc(C(F)(F)F)cc(C(F)(F)F)c3)o2)c1	-7.8	nt
COc1ccc(CCNC(=O)N2CCN(Cc3nc4ccccc4[nH]3)CC2)cc1	-109.2	100.2*
CN1CCC2(CC1)Oc1ccc(Cl)cc1C1CC(c3ccc(Cl)cc3)=NN12 (stereo not drawn)	nt	24.0
SMILES	Pf apPOL inh	mHTT CaM bind
CC(C)n1cc(C2=CCN(S(=O)(=O)Cc3cccc(Cl)c3)CC2)c2cccnc21	-3.9	26.2
CCOc1ccccc1C(=O)Nc1ccc(I)cc1	-1.3	-30.5
CCSc1ccc(C(N)=NOC(=O)c2cccc(C(F)(F)F)c2)cn1	-2.2	nt
Cc1cc(CNC(=O)C(C)Oc2ccccc2)c(C)o1 (stereo not drawn)	-10.3	-7.8
COc1cccc(Oc2c(C)oc3c(CN4CCN(CCO)CC4)c(O)ccc3c2=O)c1	-1.9	2.2
O=[N+]([O-])c1cccc(C2NCCC3(O)CCCCC23)c1 (stereo not drawn)	0.4	-13.3
COc1cc(NS(=O)(=O)c2ccc(NC(=O)COc3ccc(Cl)cc3C)cc2)ncn1	-8.9	-1.0
Cc1cc(C)n(-c2ccc(=O)n(CCNC(=O)c3cc(C)on3)n2)n1	-5.6	-15.9
N#CC1=C(N)OC2=C(C(=O)CC(c3ccccc3)C2)C1c1ccc(Cl)cc1Cl (stereo not drawn)	-6.5	68.8*
Cc1cc(=O)oc2c3c(ccc12)OCN(c1ccc(Cl)cc1)C3	1.5	27.0
Cc1ccc(CNC(=O)N2CCC(C(=O)NCc3csc(-c4ccccc4)n3)CC2)cc1	-2.5	-6.0
N#CC1=C(N)N(c2ncn[nH]2)C2=C(C(=O)CC(c3ccccc3)C2)C1c1ccc(Cl)cc1Cl (stereo not drawn)	-7.4	37.0
COc1ccc(C=CC(=O)N2CCc3cc(OC)c(OC)cc3C2COc2ccc3c(C)cc(=O)oc3c2)cc1OC (stereo not drawn)	-0.8	69.2*
CSc1ccc(C2Nc3ccccc3NC3=C2C(=O)CC(c2cccs2)C3)cc1 (stereo not drawn)	-11.1	54.0*
COc1ccc(/C=N/NS(C)(=O)=O)cc1OC	nt	i
CC(=O)Oc1ccc(C(=O)Nc2cc(Cl)ccc2OC(C)=O)cc1	-0.6	68.8*
N#C/C(=C\c1ccc(-c2ccc(Cl)cc2)o1)c1nn(CCO)c(N)c1C#N	-14.5	54.5*
COc1ccc(C2Nc3ccc4ncccc4c3C3=C2C(=O)CC(c2ccccc2)C3)c(OC)c1 (stereo not drawn)	0.7	17.0
COc1cc(C2C3=C(CCCC3=O)Nc3ccc4ncccc4c32)ccc1OCc1ccccc1 (stereo not drawn)	-1.2	100.0*
